SMILES strings stand for the structures. Inconclusive results are not listed. A call without a number means that no potency is given here. Unmarked numbers belong to inactive results. The source made the active and inactive calls. Calls follow the shape of the dose curve; as a rule, active = well fitted curve in the direction sought with a large enough effect; inconclusive = small, poorly fitted or top-dose-only effect, or another doubt; inactive = no such curve, though single readings can be large; an effect the other way counts as inactive or inconclusive.

The nature of one test: Counterscreen qHTS for small molecule stabilizers of the endoplasmic reticulum resident proteome: GLuc-NoTag assay (AID 1508627). Also: potency is read from the fitted curve at half-maximal effect.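 As to activity change, negative = inhibition: SH-SY5Y cells given compound then 100 nM thapsigargin to empty ER calcium.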 The settings on record: Gaussia luciferase NoTag secretion counterscreen, luminescence, thapsigargin 100 nM for final 4 h; series mostly up to 76.4 µM. The method, boiled down: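 SH-SY5Y cells stably expressing constitutively secreted GLuc (no SERCaMP tag) were pre-incubated 5 h, treated with compound for 19 h, then 100 nM thapsigargin for 4 h at 37C; medium GLuc read by coelenterazine luminescence.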
On the technique in general: The purpose of a counterscreen is to sort out artefacts and off-target activity.
Turning to `CCN(CC)CCO[C@H]1CC[C@@]2(C)C(=CC[C@@H]3[C@H]2CC[C@]2(C)C(=O)CC[C@H]32)C1`, the Potency is 25.1 µM (active).
For `CN1CC[C@@H]2CN3CCc4cccc(c43)[C@H]2C1`, the Potency result is “inactive”.
On the same count and under the same terms, then `O[C@@H]1[C@H](O)[C@H]2[C@@H](O)CCN2C[C@@H]1O`, with “inactive”; and `Fc1ccc(C(OCCN2CCN(C/C=C\c3ccccc3)CC2)c2ccc(F)cc2)cc1`, with 39.8 µM (active).

The next test is described as follows: Confirmatory qHTS for small molecule stabilizers of the endoplasmic reticulum resident proteome: Secreted ER Calcium Modulated Protein (SERCaMP) assay (AID 1508628). Also: nearly all actives have a fitted effect of over 40% in size. Also: potency is read from the fitted curve at half-maximal effect. The settings on record: SERCaMP secreted luciferase ER calcium/proteostasis reporter; series mostly up to 76.3 µM. The method, boiled down:
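We seeded SH-SY5Y-GLuc-SERCaMP cells, added compounds (three concentrations in the primary run, eleven up to 76.6 uM in confirmation), incubated 16 h, depleted ER calcium with thapsigargin, and read luciferase 4 h later.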
In general terms: In qHTS, concentration-response curves come from the screen itself.
`CCN(CC)CCO[C@H]1CC[C@@]2(C)C(=CC[C@@H]3[C@H]2CC[C@]2(C)C(=O)CC[C@H]32)C1`: the Potency was 31.6 µM (active).
With `O[C@@H]1[C@H](O)[C@H]2[C@@H](O)CCN2C[C@@H]1O`, the Potency result is “inactive”.
Turning to `CNc1ccc2oc(C[C@H]3O[C@]4(CC[C@H]3C)O[C@H]([C@H](C)C(=O)c3ccc[nH]3)[C@H](C)C[C@H]4C)nc2c1C(=O)O`, the Potency entry is “inactive”.

The nature of a further test: Cell Viability qHTS for small molecule stabilizers of the endoplasmic reticulum resident proteome (AID 1508629).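 Also: compound exposure about 46 h in total before the viability read.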 Also: potency is read from the fitted curve at half-maximal effect.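 As to max response: human SH-SY5Y neuroblastoma cells carrying the GLuc-SERCaMP reporter.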 The settings on record: cell viability counter-screen, 100 nM thapsigargin for final 4 h.
`CCN(CC)CCO[C@H]1CC[C@@]2(C)C(=CC[C@@H]3[C@H]2CC[C@]2(C)C(=O)CC[C@H]32)C1`: the Potency is 12.6 µM (active).
As for `C=CCN1C[C@H](C)N([C@H](c2ccc(C(=O)N(CC)CC)cc2)c2cccc(O)c2)C[C@H]1C`, the max response was 8.89%.
Consider `CNc1ccc2oc(C[C@H]3O[C@]4(CC[C@H]3C)O[C@H]([C@H](C)C(=O)c3ccc[nH]3)[C@H](C)C[C@H]4C)nc2c1C(=O)O`, for which the Potency is 8.91 µM (active).

The next test in a line: Primary qHTS for small molecule stabilizers of the endoplasmic reticulum resident proteome: Secreted ER Calcium Modulated Protein (SERCaMP) assay (AID 1508630). The settings on record: SH-SY5Y GLuc-SERCaMP (Gaussia luciferase released on ER calcium loss) secretion, thapsigargin, luminescence; series mostly up to 38.4 µM. The method, boiled down:
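GLuc-SERCaMP-expressing SH-SY5Y cells, pretreated 16 h with compound, are challenged with thapsigargin to empty ER calcium stores; after 4 h, coelenterazine is added directly to the medium and luminescence is imaged.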
As for `N[C@@H](CCCCP(=O)(O)O)C(=O)O`, the Potency entry was “inactive”.
Take `C[C@@H]1O[C@@H](O[C@H]2C[C@@H](O)[C@]3(CO)[C@@H]4C(CC[C@]3(O)C2)[C@@]2(O)CC[C@H](C3=CC(=O)OC3)[C@@]2(C)C[C@H]4O)[C@H](O)[C@H](O)[C@H]1O` (some centres not stated): the Potency result was “inactive”.
`CCN1C[C@]2(COC)CC[C@H](OC)[C@@]34C5C[C@@H]6[C@@H](OC)C[C@@]7(OCO[C@@]7([C@@H](O)C23)[C@@H]14)C5[C@H]6OC` (some centres not stated): the Potency result was “inactive”.
`C[C@]12CC[C@H]3[C@@H](C[C@H](F)C4=CC(=O)CC[C@@]43C)[C@@H]1CC[C@@H]2O`: the Potency result is “inactive”.
As for `CC(=O)C1CCC2C3CCC4CC(C)(O)CCC4(C)C3CCC12C` (configuration not stated), the Potency result was “inactive”.
The same measure, in the same setting: then `COc1cc(CCN)ccc1O`, with “inactive”.
With `O[C@@H]1[C@H](O)[C@H]2[C@@H](O)CCN2C[C@@H]1O`, the Potency entry was “inactive”.
On the same count and under the same terms, then `Clc1ccc(C2=CCC[C@H]3CC[C@@H]2N3)cn1`, with “inactive”; and `Cn1cc(C(=O)C(=O)N[C@H]2CN3CCC2CC3)c2ccccc21`, with “inactive”.
Take `O=C1NCN(c2ccccc2)C12CCN(C[C@H]1COc3ccccc3O1)CC2`: the Potency entry was “inactive”.
`CNc1ccc2oc(C[C@H]3O[C@]4(CC[C@H]3C)O[C@H]([C@H](C)C(=O)c3ccc[nH]3)[C@H](C)C[C@H]4C)nc2c1C(=O)O`: the Potency entry was “inactive”.
For the molecule `CSCC[C@H](NC(=O)[C@H](Cc1ccccc1)NC(=O)CNC(=O)CNC(=O)[C@@H](N)Cc1ccc(O)cc1)C(=O)O`, the activity change, negative = inhibition is -26.7% [at 3.88 µM].

These data come from PubChem BioAssay (NCATS).
